PubChem BioAssay (NCI)
The panel holds about 83,000 compounds, 20% with a hit somewhere; the sample as a whole holds those more often.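 Single-dose data. Exposure time 48 hours. Values below 10 considered active.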 Values without a mark were called inactive. Active and inactive are the calls of the source.

Assays:
Assay in all cases: NCI-60 one-dose screen, 48 h (100 = growth as untreated, 0 = no growth, -100 = all killed)
Details in all cases: 10 µM unless noted
NCI-H23 lung = test system: NCI-H23 lung
NCI-H226 lung = test system: NCI-H226 lung
NCI-H322M lung = test system: NCI-H322M lung
HOP-62 NSCLC = test system: HOP-62 NSCLC
NCI-H460 lung = test system: NCI-H460 lung
NCI-H522 lung = test system: NCI-H522 lung
A549/ATCC NSCLC = test system: A549/ATCC NSCLC
786-0 renal = test system: 786-0 renal
COLO 205 colon = test system: COLO 205 colon
DU-145 prostate = test system: DU-145 prostate
K-562 leukemia = test system: K-562 leukemia
MALME-3M melanoma = test system: MALME-3M melanoma
MDA-MB-231 breast = test system: MDA-MB-231 breast
RXF 393 renal = test system: RXF 393 renal
SF-268 CNS = test system: SF-268 CNS
SF-295 CNS = test system: SF-295 CNS
SF-539 CNS = test system: SF-539 CNS
UACC-257 melanoma = test system: UACC-257 melanoma
M14 melanoma = test system: M14 melanoma
HOP-92 NSCLC = test system: HOP-92 NSCLC

Compound | growth (NCI-H23 lung) | growth (NCI-H226 lung) | growth (NCI-H322M lung) | growth (HOP-62 NSCLC) | growth (NCI-H460 lung) | growth (NCI-H522 lung) | growth (A549/ATCC NSCLC) | growth (786-0 renal) | growth (COLO 205 colon) | growth (DU-145 prostate) | growth (K-562 leukemia) | growth (MALME-3M melanoma) | growth (MDA-MB-231 breast) | growth (RXF 393 renal) | growth (SF-268 CNS) | growth (SF-295 CNS) | growth (SF-539 CNS) | growth (UACC-257 melanoma) | growth (M14 melanoma) | growth (HOP-92 NSCLC)
Cc1ccc(Cc2ccc(C)cc2)cc1 | 106% | 100% | 98.3% | 98.1% | 111% | 95.3% | 102% | 96.1% | 107% | 107% | 101% | 86.9% | 123% | 99% | 106% | 101% | 106% | 93.3% | 99.6% | 
CC(=O)OC/C(C)=C\CC(C)COC(C)=O (configuration not stated) | 112% | 103% | 102% | 96.9% | 102% | 110% | 106% | 96.7% | 104% | 114% | 103% | 102% | 99.7% | 97.1% | 109% | 94.6% | 116% | 102% | 96.4% | 
FC(F)(F)c1cc(NC2=NCCN=C(Nc3cc(C(F)(F)F)cc(C(F)(F)F)c3)SS2)cc(C(F)(F)F)c1 | 47.2% | 67.9% | 90.1% | 74.8% | 40% | 13.1% | 49.1% | 70.6% | 49.1% | 66.6% | 28.8% | 37% | 73.2% | 77.6% | 74.2% | 52.6% | 81.3% | 64.4% | 82.1% | 
C1C[S+]2CC[S+]1CC2 | 97.9% | 98.3% | 111% | 104% | 101% | 98.5% | 98.9% | 111% | 116% | 105% | 104% | 99.9% |  | 106% | 102% | 99% | 108% | 94.9% | 101% | 
Cn1c(=O)c2[nH]c(CCCCC(=O)O)nc2n(C)c1=O | 114% | 118% | 101% |  | 116% | 96.2% | 103% | 114% | 103% | 110% | 109% | 115% | 110% | 127% | 99.2% | 123% | 106% | 103% | 111% | 88.9%
NC(CSSCC(N)C(=O)O)C(=O)O (configuration not stated) | 20.2% | -9.33% (active) | 36.6% | 15.7% | 42.5% | -6.34% (active) | 36.7% |  | -19.2% (active) | 36% | 13.8% | 4.18% (active) | 2.86% (active) | -37.9% (active) | 28.1% | 11% | -36.8% (active) | 5.8% (active) | 2.4% (active) | 
O=[N+]([O-])c1c(O)c(CNCCCO)cc(CNCCCO)c1O | 106% | 101% | 99.5% | 106% | 119% | 121% | 95.4% | 118% | 120% | 132% | 95.9% | 109% | 99.8% | 99.7% | 118% | 106% | 94.6% | 108% | 107% | 
NC(=S)N/N=C/c1ccc(Cl)cc1 | 98.1% | 97.5% | 104% | 113% | 106% | 87.8% | 106% | 104% | 131% | 120% | 92.8% | 109% | 111% | 97.4% | 109% | 97.4% | 106% | 91.7% | 108% | 
O=C(NC(=S)N1CC=CCC1)c1ccccc1 | 107% | 104% | 116% | 109% | 113% | 77.3% | 103% | 111% | 118% | 129% | 111% | 100% | 104% | 128% | 108% | 111% |  | 105% | 95.8% | 
CCCCCCCCNC(=O)C(C)C | 94.6% | 96.4% | 107% | 104% | 98.3% | 92.5% | 102% | 107% | 108% | 105% | 108% | 106% | 109% | 93% | 104% | 100% | 96.9% | 108% | 95.5% | 
COc1cccc(C(=O)NNC(=O)c2cccc3ccccc23)c1 | 107% | 105% | 122% | 97.7% | 117% | 102% | 96% | 104% | 108% | 117% | 98.4% |  | 110% | 115% | 110% | 124% | 114% | 109% | 107% | 
CCCC(OC(C)=O)c1ccc2c(c1)OCO2 (configuration not stated) | 97.7% | 99.4% | 97.8% | 98.7% | 106% | 103% | 104% | 100% | 107% | 104% | 99% | 91.9% | 113% | 104% | 102% | 105% | 105% | 94.9% | 102% | 
COc1ccc2c(ccc[n+]2C)c1 | 99.6% | 110% | 105% | 106% | 106% | 54.7% | 108% | 97.3% |  | 126% |  | 110% | 101% | 136% | 125% | 114% | 101% | 98.2% | 108% | 
CCCCN(C=S)CCCC | 103% | 87.4% | 105% | 81.3% | 101% | 91.6% | 86.4% | 101% | 99.1% | 112% | 113% | 101% | 104% | 101% | 105% | 99.1% |  | 99.6% | 94.8% | 
CCOC(=O)c1c(C)[nH]c(C)c1C=O | 98.8% | 99.6% | 102% |  | 99.8% | 93.7% | 67.3% | 91.8% | 110% | 114% | 94.7% | 108% | 93% | 114% | 101% | 103% | 98.9% | 69.4% | 100% | 81.9%
Cc1nc(C)c(C(=O)O)cc1C(=O)O | 101% | 110% | 126% |  | 112% | 108% | 116% | 112% | 131% |  | 99.6% | 105% | 108% | 117% | 116% | 118% | 95% | 111% | 114% | 103%
C=CCOc1ccc(Cl)cc1Cl | 111% | 104% | 113% |  | 110% | 108% | 109% | 104% | 109% |  | 5.12% (active) | 113% | 91.5% | 132% | 104% | 98.2% | 96.8% | 115% | 101% | 77.3%
CC1CCC(C)(C)c2ccccc21 (configuration not stated) | 97.2% | 90% | 98.9% |  | 109% | 93.6% | 98.2% | 101% |  | 110% | 115% | 100% | 94.6% | 109% | 104% | 89.2% | 97.2% | 100% | 95.7% | 116%
